Compound activity as filed in PubChem BioAssay.
In the library only some 21% were active in any assay of this set; here they are far more common.
Shiga inhibitor: Shiga toxin inhibition; Vero cells, Shiga toxin protein synthesis inhibition reporter; inhibition, % at 38.7 µM; hit rate 9.2% among 290,000; AID 2315; in the data active means inhibition mostly above about 28%, no sharp cut-off; inactive means mostly below about 43%; further: 0% is about no effect
Pf growth 96h: inhibits malaria parasite growth, 96 h; P. falciparum luciferase reporter growth, 96 h; Potency, µM (doses to about 28.7 µM), for inactives: at the top dose activity change, negative = inhibition, usual class: inhibitors; hit rate 6.9% among 320,000; further: potency means the concentration at half of the fitted maximal effect; on the % scale 0 is the no-effect control and ±100 the full control effect
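Readout is luminescence from an integrated firefly luciferase in P. falciparum. Red cells, 2% hematocrit and 0.05% parasitemia final, were cultured with compound through two parasite generations (96 hours) at 37 C, 5% CO2.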
Cycloheximide cs: affects cycloheximide protein synthesis inhibition readout, counter-screen. cell reporter, cycloheximide protein synthesis inhibition counterscreen. max response, %. hit rate 12% among 300,000; in the data active means max response mostly above about 13%, no sharp cut-off; inactive means mostly below about 14%; further: read at 38.3 µM for the half of the compounds with a filed dose; 0% is about no effect
Pf growth 48h: P. falciparum growth inhibition at 48 hours (one generation); P. falciparum luciferase growth in erythrocytes, 48 h; Potency, µM (titrated, usually from 28.7 µM), without a hit: top-dose activity change, negative = inhibition, most hits filed as inhibitors; hit rate 5.9% among 310,000; AID 504832; further: potency means the concentration at half of the fitted maximal effect; on the % scale 0 is the no-effect control and ±100 the full control effect
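Luminescence readout; reporter = integrated firefly luciferase in P. falciparum. RBC culture at 2% hematocrit, 0.1% parasitemia final, 37 C/5% CO2; decreased signal taken as growth inhibition.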
* marks the source's active call; other numbers are inactive results; i = inactive; ? = inconclusive; . = no result given; [ ] = dose if it differs, or a comment. Unless noted, the call rests on the fitted dose curve; in most records, active means well fitted inhibition curve with a large enough effect; inconclusive means small, poorly fitted or top-dose-only effect, or another doubt; inactive means no such curve, though single readings can be large or run the other way.

SMILES	Shiga inhibitor	Pf growth 96h	Cycloheximide cs	Pf growth 48h
Clc1ccc(-n2nnc(-c3nccs3)n2)cc1Cl	74*	i	29*	328%
Cc1ccc(N2Cc3ccccc3OC(C)C2=O)cc1 (stereo unspecified)	-18	9.3µM*	-5	.
CC(=O)Nc1cccc(NC(=O)c2oc3ccccc3c2C)c1	100*	.	48*	218%
O=C(Nc1ccccc1F)OC1CN2CCC1CC2 (stereo unspecified)	-10	0%	5	38%
O=C(CSc1nnnn1C1CC1)Nc1ccc(S(=O)(=O)N2CCOCC2)cc1	.	?	.	-14%
O=C(c1cccc(S(=O)(=O)N2CCN(c3ccccc3)CC2)c1)N1CCN(c2ccccc2O)CC1	.	?	.	10µM*
O=C(Nc1cc(S(=O)(=O)N2CCOCC2)ccc1N1CCOCC1)c1cccs1	.	?	.	-21%
FC(F)Oc1ccc(NC(=S)NC2CCSc3ccccc32)cc1 (stereo unspecified)	8	-23%	7	2%
CN(C)C(=O)Nc1cccc(OC(=O)N(C)C)c1	12	.	-1	-10%
COC(=O)CC1C(=O)NCCN1C(=S)Nc1ccc(F)cc1 (stereo unspecified)	-3	3.7µM*	-3	24%
COc1ccc(S(=O)(=O)Nc2cc(C)ccn2)cc1	-12	13%	-3	.
CC(C)CCNC(=O)CCn1nc(-c2ccc(Cl)cc2)ccc1=O	-12	?	-4	0%[0.00184 µM]
CCCn1c(=O)c(C(=O)NCc2ccncc2)c(O)c2ccccc21	-7	.	2	-1%
CCC1CCCCN1C(=O)Cn1c(=O)n(CCC(=O)NCc2ccco2)c(=O)c2sccc21 (stereo unspecified)	-12	5.2µM*	11	-16%
CC1CCCCC1NC(=O)c1cccc(NC2=NC3CS(=O)(=O)CC3S2)c1 (stereo unspecified)	8	-4%	-2	-8%
COc1ccc(-n2nc3c(c2NC(=O)CCCCl)CSC3)cc1	28	?	16*	?
CC(NC(=O)C(C)N1c2cccc3cccc(c23)S1(=O)=O)c1ccccc1 (stereo unspecified)	-4	139%	-4	19%
S=C(NCC1CCCO1)NC1CCCC1 (stereo unspecified)	-4	0%	-2	2%
COc1ccccc1NC(=O)c1cn(CCC#N)nc1-c1ccc(F)cc1	-4	12µM*	0	-5%
COc1ccc(C2CC(c3ccccc3)=NN2S(=O)(=O)c2ccc(C)cc2)c(OC)c1 (stereo unspecified)	61	12µM*	13	?
COc1ccc2nc(/C(C#N)=C\c3ccc(Oc4ccc([N+](=O)[O-])cn4)cc3)[nH]c2c1	-5	?	-6	15µM*
S=C(NC1CCCCC1)N(CCc1ccccc1)CCc1ccccc1	-38	?	7	?
CS(=O)(=O)N(CC(=O)N1CCOCC1)Cc1ccc(Cl)cc1	2	7.4µM*	1	-2%
CCOC(=O)c1cnn(-c2ccc(C(F)(F)F)cn2)c1N	77*	.	40*	120%
CC1CN(CC(=O)NCc2ccc(F)cc2)CC(C)O1 (stereo unspecified)	-7	36%	-4	25%
SMILES	Shiga inhibitor	Pf growth 96h	Cycloheximide cs	Pf growth 48h
N#Cc1c(NC(=O)CSC2=NCCS2)sc2c1CCCC2	-5	2.3µM*	-4	?
O=C(COC(=O)Cc1ccc(Cl)cc1)NC1CCCC1	.	6%	.	14%
O=C(C[n+]1cccc(CNC(=O)c2ccc(OC(F)F)cc2)c1)Nc1cc(C(F)(F)F)ccc1Cl	-7	0.93µM*	-2	1.7µM*
CC(C)(C)NC(=O)NC(=O)COC(=O)c1c(F)cccc1Cl	109*	29%	36*	-17%
Cc1cc(C(=O)O)ccc1N=Cc1c(O)ccc2ccccc12	25	12µM*	10*	49%
COc1ccc(NC(=O)CCc2c(C)nn(-c3ccc(N4CCOCC4)nn3)c2C)cc1	38	?	20	-4%
CC(CO)NC(=O)C1C=C2c3cccc4[nH]cc(c34)CC2N(C)C1 (stereo unspecified)	.	?	.	-8%
CCC(C)N(C(=O)Cn1nnc2ccccc21)C(C(=O)Nc1ccc(F)cc1)c1cccc(OC)c1 (stereo unspecified)	-10	10µM*	-2	?
Cc1ccc(OCC(O)Cn2nc(C)cc2C)cc1 (stereo unspecified)	28	5%	9	-3%
CC1CN=C(Nc2ccc(N(C)C)cc2)S1 (stereo unspecified)	-2	2.1µM*	-5	17%
Cc1cccc(C)c1NC(=O)C(c1cccs1)N(Cc1ccco1)C(=O)Cn1nnc2ccccc21 (stereo unspecified)	1	.	-3	6.6µM*
Cc1ccc(C(=O)N[C@H](C(=O)OCc2nnc(-c3ccccc3)o2)C(C)C)cc1	24	-17%	26*	-29%
O=c1c2ccccc2nc(Cc2ccccc2)n1-c1ccccc1	18	?	19*	11%
Oc1ccc(-c2csc(-c3c[nH]c4ccccc34)n2)c(O)c1	60*	180%	70*	156%
O=C(NCc1ccccc1)c1ccc(Br)o1	-14	-9%	6	9%
CC(C)(C)n1cc(C(=O)c2ccccc2)cc1-c1ccccc1	33	?	-1	12µM*
c1ccc(Cn2nnc(-c3ccccc3)n2)cc1	94*	52%	35*	88%
CN(C)c1ccc(/C=C2/C=C(c3ccc4c(c3)CCCC4)OC2=O)cc1	-3	61%	-2	1%
CCc1cc2c(=O)c(-c3nc4ccccc4n3C)coc2c(CN2CCCC(C)C2)c1O (stereo unspecified)	-4	?	-2	?
O=C(NCCc1nc2ccccc2n1Cc1ccccc1F)c1ccc(F)cc1	-10	.	-6	.
Cc1ccc(-c2nc3ccccc3s2)cc1NC(=S)NC(=O)c1ccccc1	187*	78%	34*	106%
O=C(N/N=C/c1cccc(Cl)c1)C1CCCC1	54*	?	35*	26%
Nc1cc(S(=O)(=O)Nc2cc(Cl)ccc2Cl)ccc1N1CCCC1	-2	28%	17	2%
CCN(CC)c1ccc(/C=C/C(=O)c2ccc(Br)cc2)cc1	-3	-9%	14*	22%
CCOC(=O)C(C)C(C)=O (stereo unspecified)	.	?	.	40%
SMILES	Shiga inhibitor	Pf growth 96h	Cycloheximide cs	Pf growth 48h
C/C(CC(=O)Nc1cccc(C(F)(F)F)c1)=N/NC(=O)C(=O)NCCO	17	7%	11	11%
COc1ccc(C(=O)NC2CC3CCCC(C2)N3Cc2ccccc2)cc1OC (stereo unspecified)	.	-30%	-1	-2%
O=C(CN(C(=O)CNC(=O)c1cccs1)c1ccccc1)NC1CCCCC1	16	-7%	-3	3%
Cn1c(=O)c2c(ncn2CC(=O)OCC(=O)NNC(=O)c2ccc(Cl)cc2)n(C)c1=O	.	3%	.	2%
COc1ccc([C@]23Cc4cc(OC)c(OC)cc4C(O2)c2c(cc(C)oc2=O)O3)cc1	i	0.34µM*	1	?
O=C(NCc1nc(-c2ccc(C(F)(F)F)cc2)no1)Nc1ccc(OC(F)(F)F)cc1	3	-9%	-3	-23%
CCOc1ccccc1CNCC1CCCO1 (stereo unspecified)	-6	?	-4	9%
